The results in this text go back to publication PMC7862700, “An all-to-all approach to the identification of sequence-specific readers for epigenetic DNA modifications on cytosine”.

Common to all, as to assay: DAPPL (digital affinity profiling via proximity ligation, sequencing); 10 mM Tris-HCl pH 7.5, 50 mM NaCl, 1 mM DTT, 4% glycerol, room temperature, 30 min; GST-TFs on glutathione beads, 16-mer random dsDNA library, 0.1% formaldehyde crosslink after washing; high values mean tight binding
Common to all, as to conditions: protein: recombinant; tags: N-terminal GST; dsDNA, one strand shown

For one test, the target named is T1, ERF (Homo sapiens, UniProt P50548 1-548).
T1 sequence: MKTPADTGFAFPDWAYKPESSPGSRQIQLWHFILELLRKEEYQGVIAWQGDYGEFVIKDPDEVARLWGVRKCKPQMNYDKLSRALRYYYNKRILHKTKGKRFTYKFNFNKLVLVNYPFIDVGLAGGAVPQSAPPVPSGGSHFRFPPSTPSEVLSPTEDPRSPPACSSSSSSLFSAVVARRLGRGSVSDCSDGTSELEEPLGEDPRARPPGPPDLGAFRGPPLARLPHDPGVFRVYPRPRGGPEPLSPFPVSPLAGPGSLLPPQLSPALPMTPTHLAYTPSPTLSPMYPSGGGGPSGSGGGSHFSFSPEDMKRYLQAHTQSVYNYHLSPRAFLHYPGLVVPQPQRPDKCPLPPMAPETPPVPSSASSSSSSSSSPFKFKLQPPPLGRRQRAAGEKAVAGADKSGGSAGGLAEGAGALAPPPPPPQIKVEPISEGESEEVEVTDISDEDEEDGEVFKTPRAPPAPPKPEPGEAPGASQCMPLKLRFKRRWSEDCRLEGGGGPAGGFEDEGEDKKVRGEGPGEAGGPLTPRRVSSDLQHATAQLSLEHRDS
The gist of the method: (§1)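 Human transcription factors carrying a GST fusion were produced in yeast, bound to glutathione beads, tagged with DNA barcodes and pooled together with a tag-only sample. Each pool was held with 200 nmole of a random double-stranded 16-mer DNA library in Tris/NaCl/DTT/glycerol buffer for 30 min at room temperature, then washed, crosslinked in 0.1% formaldehyde, proximity-ligated with BsaI/T4 ligase (1 h, 37 °C), PCR-amplified and sequenced on an Illumina NextSeq500. Binding signal is the read frequency of each hexamer for a given factor divided by its frequency in the tag-only sample.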

For another test, the target named is T2, ETS2 (Homo sapiens, UniProt P15036 1-469).
T2 sequence: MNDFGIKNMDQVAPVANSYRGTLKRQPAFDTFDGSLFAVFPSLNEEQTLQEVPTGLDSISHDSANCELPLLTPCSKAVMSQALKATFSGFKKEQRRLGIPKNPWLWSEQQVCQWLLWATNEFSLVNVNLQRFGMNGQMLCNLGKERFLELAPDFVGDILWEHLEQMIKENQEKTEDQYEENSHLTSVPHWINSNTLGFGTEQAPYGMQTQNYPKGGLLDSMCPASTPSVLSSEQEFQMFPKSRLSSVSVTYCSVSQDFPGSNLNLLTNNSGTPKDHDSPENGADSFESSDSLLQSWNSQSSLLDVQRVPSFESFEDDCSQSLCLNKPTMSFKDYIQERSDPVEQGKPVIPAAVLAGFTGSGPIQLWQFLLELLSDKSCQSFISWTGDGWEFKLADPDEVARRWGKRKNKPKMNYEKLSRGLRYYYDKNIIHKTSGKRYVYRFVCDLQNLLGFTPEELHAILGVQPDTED
The gist of the method: as §1

In the next test the target is T3, SPDEF (Homo sapiens, UniProt O95238 1-335).
T3 sequence: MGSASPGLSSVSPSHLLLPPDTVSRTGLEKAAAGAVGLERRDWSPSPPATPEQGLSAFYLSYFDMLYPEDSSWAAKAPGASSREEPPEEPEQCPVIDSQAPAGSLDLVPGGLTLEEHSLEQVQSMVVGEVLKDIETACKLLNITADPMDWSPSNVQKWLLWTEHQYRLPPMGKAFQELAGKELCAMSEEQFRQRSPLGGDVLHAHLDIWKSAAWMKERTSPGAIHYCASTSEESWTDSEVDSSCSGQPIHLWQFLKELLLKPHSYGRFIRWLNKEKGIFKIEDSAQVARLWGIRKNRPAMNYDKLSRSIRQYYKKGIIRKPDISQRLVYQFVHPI
The gist of the method: as §1

The target in another test is T4, ETV7 (Homo sapiens, UniProt Q9Y603 1-341).
T4 sequence: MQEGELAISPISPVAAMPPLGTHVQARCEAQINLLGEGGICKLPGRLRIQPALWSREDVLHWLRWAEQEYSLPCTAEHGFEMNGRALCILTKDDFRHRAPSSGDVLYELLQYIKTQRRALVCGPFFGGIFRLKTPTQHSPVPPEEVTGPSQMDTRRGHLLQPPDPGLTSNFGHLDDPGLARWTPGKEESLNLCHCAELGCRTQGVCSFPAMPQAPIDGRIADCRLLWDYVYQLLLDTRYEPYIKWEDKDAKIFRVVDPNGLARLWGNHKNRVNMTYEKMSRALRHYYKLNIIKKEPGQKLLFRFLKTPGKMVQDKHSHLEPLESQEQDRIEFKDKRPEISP
The essentials: as §1

A further test deals with T5, ELF5 (Homo sapiens, UniProt Q9UKW6-2 1-255).
T5 sequence: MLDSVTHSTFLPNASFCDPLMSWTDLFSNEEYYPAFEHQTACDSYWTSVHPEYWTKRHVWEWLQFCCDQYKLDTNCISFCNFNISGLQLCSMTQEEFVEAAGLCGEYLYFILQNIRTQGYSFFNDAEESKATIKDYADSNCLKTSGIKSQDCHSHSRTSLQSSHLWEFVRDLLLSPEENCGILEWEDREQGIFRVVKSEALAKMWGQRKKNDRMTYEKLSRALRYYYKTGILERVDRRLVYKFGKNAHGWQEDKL
The gist of the method:
as §1

A further test deals with T6, ETV3 (Homo sapiens, UniProt P41162-2 1-143).
T6 sequence: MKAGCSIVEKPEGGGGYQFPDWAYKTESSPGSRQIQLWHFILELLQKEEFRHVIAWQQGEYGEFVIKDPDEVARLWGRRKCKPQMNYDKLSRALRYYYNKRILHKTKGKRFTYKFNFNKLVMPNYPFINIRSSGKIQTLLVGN
The gist of the method:
as §1

In the next test the target is ETV6 (Homo sapiens, UniProt P41212 1-452). The gist of the method: as §1
ETV6, sequence (P41212 whole entry): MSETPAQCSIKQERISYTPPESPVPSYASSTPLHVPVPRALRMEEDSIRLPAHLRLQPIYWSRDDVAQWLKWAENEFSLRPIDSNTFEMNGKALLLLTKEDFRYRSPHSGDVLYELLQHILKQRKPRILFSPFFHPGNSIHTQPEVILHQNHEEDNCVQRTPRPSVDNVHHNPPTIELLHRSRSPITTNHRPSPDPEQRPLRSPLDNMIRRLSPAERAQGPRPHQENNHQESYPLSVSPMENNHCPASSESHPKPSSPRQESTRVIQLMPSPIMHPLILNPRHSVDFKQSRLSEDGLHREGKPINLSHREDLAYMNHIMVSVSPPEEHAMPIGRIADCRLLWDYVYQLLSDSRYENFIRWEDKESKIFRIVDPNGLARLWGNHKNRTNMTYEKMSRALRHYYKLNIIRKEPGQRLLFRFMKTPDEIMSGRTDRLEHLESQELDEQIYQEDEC

With AGTTAA, the binding signal is 1.1 fold enrichment (6-mer frequency, TF over GST control) in the test with ERF; 1.06 fold enrichment (6-mer frequency, TF over GST control) with ETS2; 1.01 fold enrichment (6-mer frequency, TF over GST control) with SPDEF; 1.01 fold enrichment (6-mer frequency, TF over GST control) in the test with ETV7; 1.03 fold enrichment (6-mer frequency, TF over GST control) with ELF5; 1.13 fold enrichment (6-mer frequency, TF over GST control) with ETV3. For the same sequence, in the test with ETV6, the binding signal was 1.11 fold enrichment (6-mer frequency, TF over GST control).
As to AGACTT, the binding signal with ERF was 1.02 fold enrichment (6-mer frequency, TF over GST control); with ETS2 it was 1 fold enrichment (6-mer frequency, TF over GST control); in the test with ETV7 it was 1.02 fold enrichment (6-mer frequency, TF over GST control); in the test with ELF5 it was 1.2 fold enrichment (6-mer frequency, TF over GST control); in the test with ETV3, 1.09 fold enrichment (6-mer frequency, TF over GST control); with ETV6, 1.04 fold enrichment (6-mer frequency, TF over GST control).
As to CGGTAT, the binding signal with ERF was 1.02 fold enrichment (6-mer frequency, TF over GST control); in the test with ETS2 it was 1.01 fold enrichment (6-mer frequency, TF over GST control); with SPDEF, 1.32 fold enrichment (6-mer frequency, TF over GST control); in the test with ELF5 it was 1.1 fold enrichment (6-mer frequency, TF over GST control); with ETV3, 1.05 fold enrichment (6-mer frequency, TF over GST control); in the test with ETV6, 1.06 fold enrichment (6-mer frequency, TF over GST control).
On to TAAAGC, for which the binding signal in the test with ERF is 1.13 fold enrichment (6-mer frequency, TF over GST control); with ETS2 it was 1.05 fold enrichment (6-mer frequency, TF over GST control); with ETV7, 1.04 fold enrichment (6-mer frequency, TF over GST control); in the test with ELF5, 1.01 fold enrichment (6-mer frequency, TF over GST control); with ETV3 it was 1.1 fold enrichment (6-mer frequency, TF over GST control); with ETV6, 1.02 fold enrichment (6-mer frequency, TF over GST control).
Regarding CGCTCG, the binding signal with ERF is 1.2 fold enrichment (6-mer frequency, TF over GST control); with ETS2, 1.1 fold enrichment (6-mer frequency, TF over GST control); with SPDEF, 1.1 fold enrichment (6-mer frequency, TF over GST control); with ELF5 it was 1.03 fold enrichment (6-mer frequency, TF over GST control); with ETV3, 1.08 fold enrichment (6-mer frequency, TF over GST control); with ETV6, 1.08 fold enrichment (6-mer frequency, TF over GST control).
Consider CGACGT, for which the binding signal with ERF is 1.17 fold enrichment (6-mer frequency, TF over GST control); with ETS2, 1.05 fold enrichment (6-mer frequency, TF over GST control); with SPDEF, 1.02 fold enrichment (6-mer frequency, TF over GST control); with ETV7, 1.2 fold enrichment (6-mer frequency, TF over GST control); in the test with ELF5 it was 1.11 fold enrichment (6-mer frequency, TF over GST control); with ETV3 it was 1.09 fold enrichment (6-mer frequency, TF over GST control). For the same sequence, in the test with ETV6, the binding signal is 1.08 fold enrichment (6-mer frequency, TF over GST control).
As for CTCAGG, the binding signal with ERF is 1.02 fold enrichment (6-mer frequency, TF over GST control); with ETS2, 1.12 fold enrichment (6-mer frequency, TF over GST control); with SPDEF, 1 fold enrichment (6-mer frequency, TF over GST control); with ELF5, 1.04 fold enrichment (6-mer frequency, TF over GST control); with ETV3, 1.01 fold enrichment (6-mer frequency, TF over GST control); in the test with ETV6 it was 1.08 fold enrichment (6-mer frequency, TF over GST control).
Turning to ACTTAG, the binding signal is 1.17 fold enrichment (6-mer frequency, TF over GST control) with ERF; 1.14 fold enrichment (6-mer frequency, TF over GST control) with ETS2; 1.01 fold enrichment (6-mer frequency, TF over GST control) with SPDEF; 1.03 fold enrichment (6-mer frequency, TF over GST control) in the test with ETV7; 1.09 fold enrichment (6-mer frequency, TF over GST control) with ETV3; 1.14 fold enrichment (6-mer frequency, TF over GST control) in the test with ETV6.
